Molecules are shown by their SMILES. About 83,000 compounds went through this panel and 20% of them were active in at least one assay; those are over-represented in the sample as a whole.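 Percent growth is the endpoint: 0 to 100 indicates growth inhibition (40 means 60% inhibition), 0 means no net growth, and negative values indicate cell death.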 Activity calls are given as the source filed them. Rule for the calls: active = growth percent below 10; inactive = the rest.

For one experiment, the system named is NCI-H226 lung. Put plainly: NCI-60 one-dose screen, 48 h (100 = growth as untreated, 0 = no growth, -100 = all killed). The settings on record: 10 µM.
With `NCCNc1ccc2cc(-c3nc4ccccc4[nH]3)c(=O)oc2c1`, the growth was 87.4% (inactive).
For the compound `Fc1ccc(Nc2ccnc(N3CCN(c4ccnc5cc(Cl)ccc45)CC3)n2)cc1`, the growth is 54% (inactive).
Still for that read-out and setting: the value for `Clc1cc(Cl)c(Cl)c(-c2nc(-c3cccnc3)cs2)c1` was 90.9% (inactive); that for `CCCc1c(CC)c(=N)c2ccccc2n1C` was 83.2% (inactive); that for `N#CN1CC[C@H](C(=O)Nc2ncc(-c3ccccc3)s2)C1` was -6.52% (active).
Still for that read-out and setting: the value for `C[N+]1=C(/C=C/c2ccc(I)cc2)C(C)(C)c2ccccc21` was 104% (inactive); that for `Clc1cc(Cl)c(OCCCCCCN2CCNCC2)c(Cl)c1` was 94% (inactive).
The same measure, in the same setting: the value for `COCCOC(=O)NC(=O)Nc1ccc(C(=O)c2ccc(Cl)cc2)cc1` was 46.2% (inactive); that for `CCCCCCCCCCSC(=N)N` (tested in a mixture with another compound) was 94.2% (inactive).
Consider `COc1cc(-c2nc3ccccc3[nH]2)ccc1OCc1nnc(-c2ccc(Br)cc2)o1`, for which the growth is 121% (inactive).
In the case of `O=S(=O)(NCCO)c1ccc(OCCOc2ccc(S(=O)(=O)NCCO)cc2)cc1`, the growth is 91.3% (inactive).
Take `Cc1ccc([P+](Cc2ccccc2)(c2ccccc2)c2ccccc2)cc1`: the growth is 28.3% (inactive).
The same measure, in the same setting: as for `O=C(Nc1cccc(Cl)c1)OCC(COC(=O)Nc1cccc(Cl)c1)(COC(=O)Nc1cccc(Cl)c1)[N+](=O)[O-]`, the figure is 66.4% (inactive); as for `COc1ccc(Cn2cc3c(c2-c2cc(OC)c(OC)c(OC)c2)CCc2cnoc2-3)cc1N`, 12.7% (inactive); as for `COc1ccc(-c2nnc(SCC(=O)c3ccccc3)o2)cc1`, 97.5% (inactive).
Still for that read-out and setting: the value for `Cc1ccc([P+](Cc2ccc([N+](=O)[O-])cc2)(c2ccc(C)cc2)c2ccc(C)cc2)cc1` was 80.6% (inactive); that for `Cc1cc(Cl)ccc1Nc1nc(C(F)(F)F)ccc1C(=O)N/N=C/c1ccccc1Cl` was -12.4% (active); that for `O=C(OCc1ncc(-c2ccc(C(F)(F)F)cc2)c(NC2CCCCCC2)n1)c1c(F)c(F)c(F)c(F)c1F` was 77.7% (inactive).
Still for that read-out and setting: the value for `O=C1CC(c2cccc(-c3cccnc3)c2)=Nc2ccc(Br)cc2N1` was 27.8% (inactive); that for `c1ccc(OCCC[P+](c2ccccc2)(c2ccccc2)c2ccccc2)cc1` was 47.4% (inactive); that for `COCCNCC(O)Cn1c2ccc(Cl)cc2c2cc(Cl)ccc21` (stereo not given) was 43.1% (inactive).
For the compound `Nc1cc2c(cc1Cl)-c1ccc(Cl)cc1C2=O`, the growth is 105% (inactive).

In a further experiment the test system is NCI-H322M lung. The experiment is described as above. The settings on record: 10 µM.
With `CCOC(=O)c1cc(-c2ccccc2)nc(N)n1`, the growth is 99% (inactive).
`COc1cc(C)c2sc3ccccc3c(=O)c2c1NCCN(C)C`: the growth is 90.6% (inactive).
Take `C/C=C\COc1cc(C)c(Cl)cc1Cl`: the growth was 104% (inactive).
The same measure, in the same setting: as for `NC(N)=NS(=O)(=O)c1ccc(Nc2ccc3nnc(-c4ccncc4)n3n2)cc1`, the figure is 103% (inactive); as for `COc1ccc(C2C=C(c3ccc(Cl)c(Cl)c3)N=C3SC(C)=CN32)cc1` (stereo not given), 98.7% (inactive).
With `CC(=O)OC1Oc2ccccc2-c2oc(=O)c(-c3ccc(F)cc3)cc21` (stereo not given), the growth was 107% (inactive).
Same read-out and setting: as for `CS(=O)(=O)Nc1ccc(Nc2c3ccccc3nc3cc(Cl)ccc23)cc1`, the figure is 50.6% (inactive); as for `COc1cc2nc(Sc3sc(N)nc3C)n(-c3ccc(Oc4ccccc4)cc3)c(=O)c2cc1OC`, 123% (inactive).
On the same count and under the same terms, as for `CCOC(=O)c1sc(NC(=O)c2cc(OC)c(OC)c(OC)c2)nc1C`, the figure is 161% (inactive); as for `O=C(Nc1ccc(OCc2nnc(-c3ccccc3)o2)c(F)c1)Nc1ccc(Cl)c(Cl)c1`, 62.5% (inactive).
For `COc1ccc(/C=C2\SC(=S)N(CCCN3CCOCC3)C2=O)c(OC)c1`, the growth was 111% (inactive).
Regarding `CCSc1nc2c([nH]1)c(=O)n(C)c(=S)n2C`, the growth is 117% (inactive).
Turning to `CCNC(=S)NN`, the growth is 78.7% (inactive).
Take `COc1ccc(-c2ccc(-c3ccc(C(=N)N)c(F)c3)s2)cc1`: the growth was -91.5% (active).
Take `O=C(c1ccc(Cl)cc1)c1no[n+]([O-])c1C(=O)c1ccc(Cl)cc1`: the growth was 107% (inactive).
The same measure, in the same setting: the value for `COc1cccc2c1O/C(=C\c1ccc([N+](=O)[O-])s1)C2=O` was 82% (inactive).
The same measure, in the same setting: the value for `NCCNc1ccc2cc(-c3nc4ccccc4[nH]3)c(=O)oc2c1` was 103% (inactive).
On the same count and under the same terms, as for `Fc1ccc(Nc2ccnc(N3CCN(c4ccnc5cc(Cl)ccc45)CC3)n2)cc1`, the figure is 65.5% (inactive); as for `Clc1cc(Cl)c(Cl)c(-c2nc(-c3cccnc3)cs2)c1`, 99.2% (inactive).
With `CCCc1c(CC)c(=N)c2ccccc2n1C`, the growth is 71% (inactive).
As for `N#CN1CC[C@H](C(=O)Nc2ncc(-c3ccccc3)s2)C1`, the growth was 28.4% (inactive).
For `C[N+]1=C(/C=C/c2ccc(I)cc2)C(C)(C)c2ccccc21`, the growth was 89.1% (inactive).
On to `Clc1cc(Cl)c(OCCCCCCN2CCNCC2)c(Cl)c1`, for which the growth was 78.3% (inactive).
Same read-out and setting: as for `COCCOC(=O)NC(=O)Nc1ccc(C(=O)c2ccc(Cl)cc2)cc1`, the figure is 57.9% (inactive); as for `CCCCCCCCCCSC(=N)N` (tested in a mixture with another compound), 105% (inactive); as for `COc1cc(-c2nc3ccccc3[nH]2)ccc1OCc1nnc(-c2ccc(Br)cc2)o1`, 88.8% (inactive).
On to `O=S(=O)(NCCO)c1ccc(OCCOc2ccc(S(=O)(=O)NCCO)cc2)cc1`, for which the growth was 90.4% (inactive).
As to `Cc1ccc([P+](Cc2ccccc2)(c2ccccc2)c2ccccc2)cc1`, the growth was 16.2% (inactive).
As to `O=C(Nc1cccc(Cl)c1)OCC(COC(=O)Nc1cccc(Cl)c1)(COC(=O)Nc1cccc(Cl)c1)[N+](=O)[O-]`, the growth is 45.8% (inactive).
As for `COc1ccc(Cn2cc3c(c2-c2cc(OC)c(OC)c(OC)c2)CCc2cnoc2-3)cc1N`, the growth was 14.9% (inactive).
Same read-out and setting: as for `COc1ccc(-c2nnc(SCC(=O)c3ccccc3)o2)cc1`, the figure is 107% (inactive); as for `Cc1ccc([P+](Cc2ccc([N+](=O)[O-])cc2)(c2ccc(C)cc2)c2ccc(C)cc2)cc1`, 69.3% (inactive); as for `Cc1cc(Cl)ccc1Nc1nc(C(F)(F)F)ccc1C(=O)N/N=C/c1ccccc1Cl`, 9.54% (active).
Still for that read-out and setting: the value for `O=C(OCc1ncc(-c2ccc(C(F)(F)F)cc2)c(NC2CCCCCC2)n1)c1c(F)c(F)c(F)c(F)c1F` was 87.6% (inactive); that for `O=C1CC(c2cccc(-c3cccnc3)c2)=Nc2ccc(Br)cc2N1` was 67.2% (inactive); that for `c1ccc(OCCC[P+](c2ccccc2)(c2ccccc2)c2ccccc2)cc1` was 20.4% (inactive).
The same measure, in the same setting: the value for `COCCNCC(O)Cn1c2ccc(Cl)cc2c2cc(Cl)ccc21` (stereo not given) was -20.1% (active); that for `Nc1cc2c(cc1Cl)-c1ccc(Cl)cc1C2=O` was 103% (inactive).

The values are drawn from PubChem BioAssay (NCI).
